Screening results: PubChem, National Center for Advancing Translational Sciences (NCATS)
In the library only some 6.5% were active in any assay of this set; here they are far more common.
HepG2 viability – kills HepG2 cells in TGF-b inhibitor counter-screen. 0.76% of 410,000 active. Potency, µM (doses to about 46.1 µM), inactives show at the highest dose activity change, negative = cytotoxicity, hits mostly cytotoxic. HepG2 CAGA-GFP viability, ATP luminescence, 18 h; also: potency is read from the fitted curve at half-maximal effect
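HepG2 CAGA-GFP cells (1000/well, DMEM with 1% FBS) received compound, then TGF-beta at 500 pg/mL final, and were incubated 18 hours at 37 degrees C. Viability was read by CellTiter-Glo luminescence. Media-only wells were set as complete cell-killing and DMSO as no toxicity.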
HT1080 IDH1KD tx – kills HT-1080 cells with IDH1 knockdown. HT-1080 IDH1 knockdown viability, ATP luminescence, 48 h. Potency, µM (top dose mostly 46.1 µM), for inactives: at the top dose activity, negative = toxicity, most hits filed as cytotoxic. 2% of 360,000 active. AID 686971;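 also: potency is read from the fitted curve at half-maximal effect; 0% = DMSO wells and -100% = cell-free medium wells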
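Viability of IDH1-knockdown HT-1080 fibrosarcoma cells was assessed by CellTiter-Glo after 48 h at 37 °C with titrated compound; concentration-effect curves were classified by fit quality and response size.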
TGFb SMAD3 inh – blocks TGF-b signaling; Potency, µM (top dose mostly 46.1 µM), for inactives: at the highest dose activity, negative = inhibition, usual class: inhibitors; 1.2% of 410,000 active; HepG2 CAGA-GFP TGF-b/SMAD3 reporter, GFP fluorescence, 18 h; TGF-beta stimulated, 500 pg/mL final; also: potency is read from the fitted curve at half-maximal effect; % is scaled to controls: 0 for no effect and ±100 for the full control effect; nearly all actives have a fitted effect of over 65% in size
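Read-out: total well GFP (ex488/em500-530) summed from mean per-cell fluorescence. Cells: HEPG2 CAGA-GFP, 1% FBS DMEM, 18 h at 37 degrees C with 500 pg/mL final TGF-beta. Unstimulated wells served as the full-inhibition control; stimulated DMSO wells = 0%.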
HT1080-NT tox – kills 2HG-producing HT-1080-NT fibrosarcoma cells; HT-1080-NT fibrosarcoma viability, CellTiter-Glo ATP luminescence, 48 h; Potency, µM (series often up to 46.1 µM), inactives show top-dose activity, negative = less viability, actives largely listed as cytotoxic; AID 686970; 1.6% of 360,000 active;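 also: NT is the 2HG producing partner of a matched IDH1 knockdown line; potency is read from the fitted curve at half-maximal effect; 0% = DMSO-treated cells and -100% = media-only wells without cells; nearly all actives have a fitted effect of over 55% in size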
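Fibrosarcoma NT cells, 750 per well in 5% FBS RPMI, were exposed to compound for 48 hours. Viability: CellTiter-Glo luminescence.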
Giardia killer – Giardia lamblia killing. 0.15% of 340,000 active. Giardia lamblia trophozoite viability. activity change, % at 7.66 µM, hits read low; in the data active = activity change below about -80%; inconclusive = between about -30% and that limit;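 also: parasites exposed to compound for two days anaerobically before the ATP read; % is scaled to controls: 0 for no effect and ±100 for the full control effect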
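Giardia trophozoites, 100 cells per well, were exposed to compounds for 48 hrs at 37 deg C under anaerobic conditions; viability was then read as ATP content by bioluminescence after 15-30 min at room temperature.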
IL1B secr inh – inhibitors of inflammasome signaling (IL-1 beta secretion) | 4.7% of 360,000 active | THP-1 LPS/ATP IL-1B secretion, AlphaLISA, 16 h; active compounds read low | AID 743279 | activity change, % at 57.5 µM; in the data active = activity change below about -50%; inconclusive = mostly about -30% to -49%; also: % is scaled to controls: 0 for no effect and ±100 for the full control effect
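THP-1 cells pretreated 1 hr with compounds (up to 57.5 uM final), then stimulated with LPS (250 ng/mL final) plus ATP (1.25 mM final); secreted IL-1B measured by AlphaLISA after 16 hr, decreased signal indicating inhibition.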
* marks the source's active call; other numbers are inactive results; u = inconclusive; x = not tested or not shown; [ ] = remark or other dose. Unless noted, calls follow the shape of the dose curve; as a rule, active = well fitted curve in the direction sought with a large enough effect; inconclusive = small, poorly fitted or top-dose-only effect, or another doubt; inactive = no such curve, though single readings can be large; an effect the other way counts as inactive or inconclusive.

SMILES	HepG2 viability	HT1080 IDH1KD tx	TGFb SMAD3 inh	HT1080-NT tox	Giardia killer	IL1B secr inh
COc1ccc(Cn2c(O)c(/C=N/NC(=O)c3cccnc3)c3ccccc3c2=O)cc1	8%	21µM*	u	u	17	131
O=C(N/N=C/c1ccc([N+](=O)[O-])s1)C(O)c1ccccc1 (stereo not given)	7.9µM*	u	7.9µM*	u	u	-8
CCCc1nc(SCC(=O)NC2CCCC2)c2ccccc2n1	-4%	-1%	19%	-14%	-16	-58*
CN1CCN(C(=S)c2ccc(-c3cccc([N+](=O)[O-])c3)o2)CC1	-34%	-3%	u	0%	36	-23
O=C(NCCc1c[nH]c2ccccc12)C1CCCN(S(=O)(=O)c2ccccc2)C1 (stereo not given)	-7%	-27%	3%	-19%	0	33
O=C(Nc1ccc2ccccc2c1)C(c1ccc(C(F)(F)F)cc1)n1c(=O)c(-c2cc3ccccc3[nH]2)nc2ccccc21 (stereo not given)	x	16µM*	x	u	x	60
Cc1cccc2cc(C#N)c(SCCN3CCCCC3)nc12	-21%	u	u	u	-2	-59*
Oc1ccc(Cc2ccccc2)c2cccnc12	-5%	u	-20%	u	2	89
O=C(Nc1nnc(C2CC2)s1)c1ccc(Cl)nc1	-1%	6%	-4%	-12%[9.24 µM]	1	10
CCOC(=O)c1nnc(-c2ccccc2)nc1Sc1c(Cl)cccc1Cl	-115%	21µM*	10µM*	u	-13	-116*
CCc1nc2ccc(C(=O)NC(C)(C)C)cn2c1N(CC)Cc1cccc(Br)c1	-42%	u	u	u	x	-58*
CCOC(=O)N1CCc2c(sc3c2C(=O)NC(c2ccccc2)N3)C1 (stereo not given)	-13%	15µM*	u	u	11	0
Cn1cnnc1SCC(=O)Nc1ccc2nc(SCc3ccccc3F)sc2c1	-13%	1%	23%	8%	5	20
CCOC(=O)CC(S(=O)(=O)c1ccccc1)S(=O)(=O)c1ccccc1	-99%	21µM*	u	u	x	u
OCCNCc1cc(Br)ccc1OCc1ccccc1Cl	-52%	u	u	u	4	-59*
COC(=O)c1c(C)nc2ccccc2c1C(=O)O	0%	19%	-5%	7%	7	-3
Cn1ncc2cc(NC(N)=S)ccc21	-3%	-2%	0%	4%	-9	7
CCn1c(=O)c(C(=O)NCCN2CCCCC2)c(O)c2ccccc21	-27%	18µM*	-10%	u	21	-7
Cc1ccc2c(c1)C(=O)C(=O)N2CCCOc1ccccc1C	-21%	-29%	u	u	-21	u
COCCN(C(=O)COC(=O)c1ccco1)c1c(N)n(Cc2ccccc2)c(=O)[nH]c1=O	-1%	4%	-5%	8%	5	-1
CCCCCCCCN1C(=O)[C@H](CC(=O)NCc2cccc(C(F)(F)F)c2)C[C@@]2(C(=O)OCC)CCCC=C12	x	15µM*	x	-27%	x	-53*
O=C(Nc1ccccc1N1CCCC1)C1CCN(C(=O)c2ccc(Cl)cc2)CC1	39%	3%	-12%	2%	1	u
Cc1ccc(S(=O)(=O)N2CCOCC2)cc1C(=O)OCC(=O)N1CCCCC1	-2%	1%	-3%	-6%	-12	-1
Oc1ccc(Cl)c2cccnc12	10µM*	-25%	7.1µM*	-7%	-4	-30
O=C(Nc1cccnc1)c1ccc(Oc2ccccc2)cc1	-43%	26µM*	0%	u	-2	-15
SMILES	HepG2 viability	HT1080 IDH1KD tx	TGFb SMAD3 inh	HT1080-NT tox	Giardia killer	IL1B secr inh
CCCCCCSc1nsc(NC(=O)CC(C)C)n1	-20%	15µM*	u	u	-11	7
Cn1c(SCc2ccc(C#N)cc2Cl)nc2ccccc21	-24%	-1%	8%	7%	17	-71*
O=C(Cn1nc2ccccc2n1)N/N=C/c1ccc(F)cc1	-25%	-25%	-15%	u	7	18
COc1ccccc1NS(=O)(=O)c1cccc(NC(=O)Nc2cccc(Cl)c2)c1	14µM*	u	u	-6%	18	-65*
O=C(O)c1nn(CCOc2c(Cl)cccc2Cl)c(=O)c2ccccc12	-21%	u	-2%	-24%	-10	21
Cc1ccc(S(=O)(=O)N2C[C@H]3n4c(=O)ccc(=O)n4C[C@H](OC(=O)NCC4CCCCC4)[C@@]3(O)C2)cc1	-119%	u	u	21µM*	x	-109*
CN(C)CCNC(=O)c1cc2c(s1)-c1ccc(Cl)cc1SC2	11µM*	u	11µM*	u	-16	-20
O=C1C(=Cc2ccco2)CCC1=Cc1ccco1	-13%	3%	u	1%	-4	-51*
CC(=O)Nc1ccc(NCCc2ccco2)cc1	-14%	8%	-17%	15%	x	14
O=C(NCCCN1CCCC1)Nc1ccc(F)cc1	-3%	11%	0%	20%	3	-3
Oc1ccc(F)c2cccnc12	1%	0%	u	u	2	-70*
Clc1ccccc1N=Nc1ccccn1	8%	u	19%	8%	-16	2
Cc1cc(NCCCN2CCOCC2)n2ncc(-c3ccc(Cl)cc3)c2n1	-32%	-14%	1%	-16%	7	-17
O=C(O)c1cccc(-n2nc(-c3ccc(Cl)c([N+](=O)[O-])c3)c3ccccc3c2=O)c1	1%	-27%	10%	-10%	0	-69*
C#CCn1c(=NC(=O)c2cc(Cl)sc2Cl)sc2cc(S(N)(=O)=O)ccc21	-19%	-15%	2%	-8%	8	-2
COc1ccc2oc(C(=O)OCC(=O)N3CCC(C)CC3)c(C)c2c1	9%	-3%	1%	-1%	-23	-55*
CC1(C)SC(=S)N(/N=C/c2cccnc2)C1N(O)C(=O)Nc1ccccc1 (stereo not given)	15%	5%	4%	10%	-23	47
